Results on 47 molecules are retold here after ChEMBL document CHEMBL3988442, “University of Dundee, Small-Polar-MMV Screening Library” (2021).

This assay has as its system Leishmania donovani. Put plainly: Leishmania intramacrophage assay. The class given is functional, organism-based. Set-up: scale not given: in the data most compounds retested in dose-response had high values.

Out of some 69,000 compounds screened, about 1,000 (1.4%) showed an effect of 50% or more. The full list was thinned out, with strong results kept by preference.

`CC(C)c1cncnc1N1CC[C@H](N2CCOCC2)[C@H](CCCO)C1`: the “Percent Effect” value (30.3 µM, […]) worked out at 26.26%.

As to `CCc1ccc(C2CC(=O)Nc3cc(OC)c(NS(C)(=O)=O)cc32)o1` (configuration not stated), the “Percent Effect” value (30.3 µM, […]) is recorded as -14.18%.

In the case of `CCc1ccc(C2CC(=O)Nc3cc(NS(C)(=O)=O)ccc32)o1` (configuration not stated), under “30.3 µM, […]”, the “Percent Effect” value turned out to be 14.16%.

With `CCCC(=O)Nc1cc2c(cc1OC)NC(=O)CC2c1ccc(CC)o1` (configuration not stated), the “Percent Effect” value (30.3 µM, […]) is recorded as 77.7%.

Turning to `Cc1cc(CN2CCN(Cc3cc(C#N)ccc3F)CC2)no1`, where the note is “30.3 µM, […]”, the “Percent Effect” value was determined as 28.56%.

With `Cc1ccnc(OC[C@@]23CCO[C@@H]2CCN(c2ncc(F)cn2)C3)n1.O=C(O)C(F)(F)F`, the “Percent Effect” value (30.3 µM, […]) was 22.41%.

For the molecule `CC(CN1CCCC1=O)NC(=O)c1cc(Cl)c2c(c1)OCO2` (configuration not stated), the “Percent Effect” value (30.3 µM, […]) is -42.28%.

Turning to `O=C(N[C@@H]1CCNC[C@H]1O)c1ccc(F)c(F)c1`, where the note is “30.3 µM, […]”, the “Percent Effect” value was -28.62%.

`O=C(N[C@@H]1CCNC[C@H]1O)c1ccc(F)c(Cl)c1`: for the setting “30 µM, 30.03 µM”, the “Percent Effect” value was 13.21%.

`O=C(N[C@@H]1CCNC[C@H]1O)c1ccc(-c2ccc(F)cc2)cc1`: where the note is “30.3 µM, […]”, the “Percent Effect” value turned out to be 72.82%.

On to `Cc1nc(CN2CCOC(Cn3cccn3)C2)nc2ccccc12` (configuration not stated), for which the “Percent Effect” value (30 µM) is 18.44%.

For `Cc1nn(C)c2nc(N3CCC(C(O)c4ccccn4)CC3)sc12` (configuration not stated), the “Percent Effect” value (30.3 µM, […]) turned out to be 50.06%.

On to `Cc1nc(N)sc1C(=O)N1CCC(C(O)Cc2ccccc2)CC1` (configuration not stated), for which the “Percent Effect” value (30.3 µM, […]) amounted to 8.209%.

`Cc1nn(C)c2nc(N3CCC(C(O)Cc4ccccc4)CC3)sc12` (configuration not stated): the “Percent Effect” value (30.3 µM, […]) is 58.21%.

As for `Cc1ccc(N2CCC(C(O)Cc3ccccc3)CC2)nn1` (configuration not stated), the “Percent Effect” value (30.3 µM, […]) was 17.05%.

For `Cc1nn(C)c2nc(N3CCN(Cc4nccn4C)CC3)sc12`, the “Percent Effect” value (30.3 µM, […]) came to 15.9%.

On to `Cc1nn(C)c2nc(N3CCC(C(O)c4nccn4C)CC3)sc12` (configuration not stated), for which, for the setting “30.3 µM, […]”, the “Percent Effect” value is -0.9674%.

Take `CN(C)C[C@@H]1CN(C(=O)Cc2ccc3ccccc3c2)C[C@@H]1CO`: under “30.3 µM, […]”, the “Percent Effect” value is on record as -3.237%.

`CC(C)N1CC2(CCC1=O)CCN(C(=O)c1cc(F)ccc1Cl)CC2`: the “Percent Effect” value (30.3 µM, […]) is 18%.

For `COc1ccc(CCNC(=O)CN2CCOCS2(=O)=O)cc1`, the “Percent Effect” value (30.3 µM, […]) was determined as 0.9024%.

For the molecule `CCc1noc(C2CCCCN2C(=O)c2ccccc2)n1` (configuration not stated), the “Percent Effect” value (30.3 µM, […]) was -11.89%.

Consider `CCc1noc(C2CCCCN2C(=O)c2cccnc2)n1` (configuration not stated), for which, for the setting “30.3 µM, […]”, the “Percent Effect” value is reported as -10.93%.

Turning to `CCc1noc(C2CCCCN2C(=O)c2ccc3c(c2)OCO3)n1` (configuration not stated), where the note is “30.3 µM, […]”, the “Percent Effect” value is recorded as 61.74%.

Take `O=C1C(CS(=O)(=O)Nc2ccc(Br)cc2)=NC(=O)n2cccc21`: the “Percent Effect” value (30.3 µM, […]) was -27.67%.

Regarding `CCc1noc(CN(CC)C(=O)c2ccc3ncsc3c2)n1`, the “Percent Effect” value (30.3 µM, […]) is given as -21.19%.

With `CN(Cc1n[nH]c(=O)n1CCc1ccccc1F)S(C)(=O)=O`, the “Percent Effect” value (30.3 µM, […]) is recorded as 22.43%.

For `COc1cccc2c1OCC(C(=O)N1CCN(CCS(C)(=O)=O)CC1)C2` (configuration not stated), the “Percent Effect” value (30.3 µM, […]) stood at 2.664%.

Turning to `Fc1ccc(CN2CCCC3(CCN(Cc4ncc[nH]4)C3)C2)cc1F` (configuration not stated), under “30.3 µM, […]”, the “Percent Effect” value is on record as 24.4%.

Regarding `Cc1ccc(CN2CCC3(CCCN(Cc4ccc(F)c(F)c4)C3)C2)o1` (configuration not stated), the “Percent Effect” value (30.3 µM, […]) was -12.81%.

In the case of `Cc1c[nH]c(CN2CCC3(CCCN(Cc4ccc(F)c(F)c4)C3)C2)n1` (configuration not stated), under “30.3 µM, […]”, the “Percent Effect” value turned out to be 53.74%.

For the molecule `Cc1cc(C)n(C2CCN(S(C)(=O)=O)CC2)n1`, under “30.3 µM, […]”, the “Percent Effect” value is -8.348%.

With `O=C(Nc1cc(Cl)ccc1Cl)NC1CCN(C2CCOC2)CC1` (configuration not stated), under “30.3 µM, […]”, the “Percent Effect” value is -19.47%.

With `O=C(NCCn1ccnc1)N1CCCN(Cc2cccs2)CC1`, where the note is “30 µM”, the “Percent Effect” value came to 32.04%.

Turning to `CN(C)C(=O)C1CN(c2ncccn2)CCN1C` (configuration not stated), the “Percent Effect” value (30.3 µM, […]) was 10.06%.

Consider `COc1nc2c(cc1C(=O)N1CCCC1c1ccccn1)CCC2` (configuration not stated), for which the “Percent Effect” value (30.3 µM, […]) is on record as 15.04%.

Turning to `CCn1cnnc1C1CCN(C(=O)C(OC)c2ccccc2)CC1` (configuration not stated), where the note is “30 µM, 30.03 µM”, the “Percent Effect” value was 25.64%.

In the case of `CCc1ccc(CN2CCC3(CC2)CC(N2CCN(C)CC2)CO3)cc1.O=C(O)C(F)(F)F` (configuration not stated), for the setting “30 µM, 30.03 µM”, the “Percent Effect” value turned out to be 78.58%.

Consider `CN1CCN(C2COC3(CCN(Cc4ccc(F)cc4)CC3)C2)CC1.O=C(O)C(F)(F)F.O=C(O)C(F)(F)F.O=C(O)C(F)(F)F` (configuration not stated), for which, for the setting “30.3 µM, […]”, the “Percent Effect” value is 32.4%.

`O=C(O)C(F)(F)F.O=C(c1ccccc1)N1CCOC2(CCN(Cc3cccs3)CC2)C1`: where the note is “30.3 µM, […]”, the “Percent Effect” value stood at 5.175%.

In the case of `Cc1ccc(CN2CCC3(CC2)CC(N2CCN(C)CC2)CO3)s1.O=C(O)C(F)(F)F.O=C(O)C(F)(F)F.O=C(O)C(F)(F)F` (configuration not stated), where the note is “30.3 µM, […]”, the “Percent Effect” value is 35.32%.

Turning to `CN1CCN(C2COC3(CCN(Cc4cccs4)CC3)C2)CC1.O=C(O)C(F)(F)F.O=C(O)C(F)(F)F` (configuration not stated), where the note is “30.3 µM, […]”, the “Percent Effect” value was determined as 53.18%.

For `Fc1cnc(N2CCOC3(CCN(Cc4cccs4)CC3)C2)nc1.O=C(O)C(F)(F)F.O=C(O)C(F)(F)F`, the “Percent Effect” value (30.3 µM, […]) came to 53.49%.

`Fc1cnc(N2CCOC3(CCN(Cc4ccsc4)CC3)C2)nc1.O=C(O)C(F)(F)F.O=C(O)C(F)(F)F`: for the setting “30 µM, 30.03 µM”, the “Percent Effect” value is 16.14%.

As for `CN1CCN(C2COC3(CCN(Cc4ccsc4)CC3)C2)CC1.O=C(O)C(F)(F)F.O=C(O)C(F)(F)F` (configuration not stated), the “Percent Effect” value (30.3 µM, […]) was determined as 20.49%.

As for `O=C(O)C(F)(F)F.c1cnc(NC2COC3(CCN(Cc4cccs4)CC3)C2)nc1` (configuration not stated), under “30.3 µM, […]”, the “Percent Effect” value is listed as -71.32%.

Turning to `COc1ccc(C2CC(=O)Oc3cc(C)[nH]c(=O)c32)cc1` (configuration not stated), the “Percent Effect” value (30 µM, 30.03 µM) is -4.044%.

Turning to `Cc1nnc(C2Cc3ccccc3CN2Cc2nc(C(C)C)no2)o1` (configuration not stated), the “Percent Effect” value (30 µM) is -13.45%.
